Measurements as given in PubChem BioAssay.
Active and inactive are the calls of the source.

Tests used:
[1] = E. coli DRC41 culture turbidity changes, primary screen, E. coli filamentation inducer project, strain DRC41, OD650, 48 h (AID 1152);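 further: E. coli MC1000 strain DRC41 lacking acrAB efflux pump and sulA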; conditions: E. coli DRC41 (acrAB sulA), higher = more signal, called active from +8 up or from −8 down
[2] = small-molecule binders of probe aLefty1, primary screen, biochemical, small-molecule microarray, 635/667 nm fluorescence (AID 1153); conditions: higher = more signal;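 further: score merges spot fluorescence with signal-to-noise ratio from the scanned slide images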
[3] = PSAC antagonists in infected red cells, primary screen, cell-based, P. falciparum Indochina, OD700, 1 h (AID 1154); conditions: P. falciparum Indochina infected RBC osmotic lysis, higher = more signal, called active from +8 up or from −8 down
[4] = PSAC antagonists in infected red cells, primary screen, cell-based, P. falciparum Indochina, OD700, 2 h (AID 1155);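 further: lysis reports solute entry through the parasite surface anion channel PSAC; channel blockers reduce lysis of infected cells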; conditions: P. falciparum Indochina infected erythrocytes, osmotic lysis OD700; higher = more signal, called active from +8 up or from −8 down
[5] = osmotic lysis modulators in infected erythrocytes, primary screen, PSAC antagonist project, cell-based, P. falciparum Indochina, OD700, 3 h (AID 1156); conditions: higher = more signal, called active from +8 up or from −8 down
[6] = PSAC antagonists in infected red cells, primary screen, cell-based, P. falciparum Indochina, OD700, 18 h (AID 1157); conditions: P. falciparum Indochina infected erythrocytes, osmotic lysis OD700, 18 h; higher = more signal, called active from +8 up or from −8 down
[7] = modulators of S6 phosphorylation in cells, primary screen, cell-based, A549, cytoblot, luminescence, serum-stimulated (AID 1158); conditions: A549 phospho-S6 cytoblot, 5 h, higher = more signal;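 further: serum-stimulated A549 lung adenocarcinoma cells; signal is phosphorylated S6 detected by cytoblot immunostaining with HRP secondary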
[8] = target: NADPH oxidase 2 (Homo sapiens) (UniProt P04839); test: NOX2-dependent H2O2 signal modulators, primary screen, NOX inhibitor project, cell-based, HEK293-NOX2, PMA-stimulated, Amplex Red fluorescence (AID 1159); conditions: 45 min, higher = more signal, called active from +8 up or from −8 down; further: test concentration not given here
[9] = target: NADPH oxidase 4 (Homo sapiens) (UniProt Q9NPH5); test: NOX4-dependent H2O2 signal modulators, primary screen, NOX inhibitor project, cell-based, HEK293-NOX4, tetracycline-induced, Amplex Red fluorescence (AID 1160); conditions: 45 min, higher = more signal, called active from +8 up or from −8 down
[10] = target: NADPH oxidase 5 (Homo sapiens) (UniProt Q96PH1); test: NOX5-dependent H2O2 signal modulators, primary screen, NOX inhibitor project, cell-based, HEK293-NOX5, Amplex Red fluorescence (AID 1161); conditions: HEK293-NOX5, ionomycin, 45 min, higher = more signal
[11] = A549 cell viability effects, profiling panel, calcein-AM fluorescence, 48 h, basal (AID 1162); conditions: higher = more signal; further: test concentration not given here
[12] = adipocyte viability effects, profiling panel, cell-based, 3T3-L1 adipocytes, calcein-AM fluorescence, 48 h, basal (AID 1163); conditions: 3T3-L1 adipocytes viability, higher = more signal; further: test concentration not given here
[13] = HepG2 cell viability effects, profiling panel, calcein-AM fluorescence, 48 h, basal (AID 1164); conditions: higher = more signal; further: test concentration not given here
[14] = MM1S cell viability effects, profiling panel, calcein-AM fluorescence, 48 h, basal (AID 1165); conditions: higher = more signal;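 further: viability of MM1S multiple myeloma cells under basal unstimulated conditions; test concentration not given here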
[15] = basal RPMI8226 viability, no added stimulus, profiling panel, cell-based, calcein-AM fluorescence, 48 h, PK04 Diversity Set (AID 1166); conditions: RPMI8226 myeloma viability, higher = more signal;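 further: cells grown under basal conditions without added stimulus; test concentration not given here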
[16] = basal HepG2 mitochondrial membrane potential changes, profiling panel, cell-based, JC-1 fluorescence, 24 h, 100 nL compound (AID 1167); conditions: higher = more signal; further: test concentration not given here
[17] = basal 3T3-L1 adipocyte mitochondrial potential changes, profiling panel, cell-based, JC-1 fluorescence, 3T3-L1 adipocytes, 24 h, 100 nL compound (AID 1168); conditions: JC-1 mitochondrial fluorescence, higher = more signal, called active from +8 up or from −8 down; further: test concentration not given here
[18] = basal RPMI8226 mitochondrial membrane potential changes, profiling panel, cell-based, JC-1 fluorescence, 24 h, 100 nL compound (AID 1169); conditions: RPMI8226 myeloma, JC-1 mitochondrial potential fluorescence, higher = more signal; further: test concentration not given here
[19] = basal MM1S mitochondrial membrane potential changes, profiling panel, cell-based, JC-1 fluorescence, 24 h, 100 nL compound (AID 1170); conditions: higher = more signal; further: test concentration not given here
[20] = A549 lung cancer cell viability effects, profiling panel, resazurin fluorescence, 24 h, PK04 Diversity Set (AID 1171); conditions: higher = more signal, called active from +8 up or from −8 down; further: test concentration not given here

Sequence of NADPH oxidase 5 (Homo sapiens) (Q96PH1 whole entry, looked up): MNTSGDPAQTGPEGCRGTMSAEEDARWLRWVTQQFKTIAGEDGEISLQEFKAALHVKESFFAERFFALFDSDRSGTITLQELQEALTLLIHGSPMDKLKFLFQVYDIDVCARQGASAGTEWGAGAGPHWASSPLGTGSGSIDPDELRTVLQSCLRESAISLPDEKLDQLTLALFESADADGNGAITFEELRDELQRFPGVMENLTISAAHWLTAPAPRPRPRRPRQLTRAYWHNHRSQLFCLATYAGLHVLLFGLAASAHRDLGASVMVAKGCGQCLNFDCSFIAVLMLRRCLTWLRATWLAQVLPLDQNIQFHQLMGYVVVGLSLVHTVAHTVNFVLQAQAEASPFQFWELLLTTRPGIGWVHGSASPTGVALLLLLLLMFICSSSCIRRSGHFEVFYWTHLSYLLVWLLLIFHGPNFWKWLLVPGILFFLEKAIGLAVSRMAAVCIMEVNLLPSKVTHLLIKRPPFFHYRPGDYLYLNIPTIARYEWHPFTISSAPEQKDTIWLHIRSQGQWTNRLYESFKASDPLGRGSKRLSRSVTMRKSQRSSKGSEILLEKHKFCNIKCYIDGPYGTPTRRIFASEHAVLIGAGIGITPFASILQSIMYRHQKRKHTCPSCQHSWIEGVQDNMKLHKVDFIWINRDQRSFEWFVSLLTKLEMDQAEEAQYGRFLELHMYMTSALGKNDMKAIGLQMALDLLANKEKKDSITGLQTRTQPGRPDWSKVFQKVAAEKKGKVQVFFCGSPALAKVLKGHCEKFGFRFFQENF
Sequence of NADPH oxidase 2 (Homo sapiens) (P04839 whole entry, looked up): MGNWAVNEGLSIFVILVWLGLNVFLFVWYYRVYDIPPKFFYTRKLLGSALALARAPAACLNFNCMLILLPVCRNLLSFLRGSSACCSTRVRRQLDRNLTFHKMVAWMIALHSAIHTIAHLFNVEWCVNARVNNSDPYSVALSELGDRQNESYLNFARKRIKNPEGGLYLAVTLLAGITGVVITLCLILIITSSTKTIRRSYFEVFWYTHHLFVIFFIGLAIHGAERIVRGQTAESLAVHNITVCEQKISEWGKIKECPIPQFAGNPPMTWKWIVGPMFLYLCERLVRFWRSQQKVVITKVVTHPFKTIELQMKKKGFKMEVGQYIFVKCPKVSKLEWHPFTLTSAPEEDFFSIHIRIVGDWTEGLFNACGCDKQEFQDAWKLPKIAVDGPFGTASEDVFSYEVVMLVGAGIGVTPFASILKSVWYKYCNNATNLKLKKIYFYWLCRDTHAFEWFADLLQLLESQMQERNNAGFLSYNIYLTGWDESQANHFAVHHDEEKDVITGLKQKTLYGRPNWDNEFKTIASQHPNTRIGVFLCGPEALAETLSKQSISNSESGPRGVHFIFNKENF
Sequence of NADPH oxidase 4 (Homo sapiens) (Q9NPH5 whole entry, looked up): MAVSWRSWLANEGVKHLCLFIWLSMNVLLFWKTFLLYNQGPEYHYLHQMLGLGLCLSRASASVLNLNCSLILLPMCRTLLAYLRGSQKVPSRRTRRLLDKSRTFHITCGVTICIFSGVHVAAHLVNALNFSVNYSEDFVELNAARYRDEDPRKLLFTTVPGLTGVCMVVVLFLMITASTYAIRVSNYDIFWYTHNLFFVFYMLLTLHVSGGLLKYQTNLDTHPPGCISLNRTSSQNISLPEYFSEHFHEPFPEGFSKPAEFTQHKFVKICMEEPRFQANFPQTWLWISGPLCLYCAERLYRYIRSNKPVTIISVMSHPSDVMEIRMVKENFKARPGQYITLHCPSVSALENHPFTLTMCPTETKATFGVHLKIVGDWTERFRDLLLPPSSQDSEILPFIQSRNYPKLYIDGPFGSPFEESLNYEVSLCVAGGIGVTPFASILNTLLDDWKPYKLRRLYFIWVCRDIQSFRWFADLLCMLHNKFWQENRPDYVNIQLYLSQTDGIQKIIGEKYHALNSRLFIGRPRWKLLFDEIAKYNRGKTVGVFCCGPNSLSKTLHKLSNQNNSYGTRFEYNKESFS

Structure (SMILES): COC(=O)[C@H](C)NC(=O)CCC1CC(OC(=O)NCc2cccc3ccccc23)CC2(CCCC(COC(=O)NCc3cccc(C(F)(F)F)c3)O2)O1 (stereo not given in full)
- z-score [1]: -0.356 (inactive)
- composite z-score [2]: 0.0794
- z-score [3]: 1.35 (inactive)
- z-score [4]: -0.871 (inactive)
- z-score [5]: 0.339 (inactive)
- z-score [6]: -1.23 (inactive)
- z-score [7]: 1.1
- z-score [8]: 0.352 (inactive)
- z-score [9]: -0.179 (inactive)
- z-score [10]: 0.0278
- z-score [11]: 0.826
- z-score [12]: -0.508
- z-score [13]: -0.918
- z-score [14]: -3.11
- z-score [15]: -0.0274
- z-score [16]: -0.707
- z-score [17]: 0.733 (inactive)
- z-score [18]: -0.742
- z-score [19]: -0.905
- z-score [20]: -1.16 (inactive)

Structure (SMILES): CON=C1c2cc(OC)ccc2O[C@H](c2cccc(OC)c2)[C@H]1O
- z-score [1]: 0.788 (inactive)
- composite z-score [2]: -0.0061
- z-score [3]: 3.04 (inactive)
- z-score [4]: 0.72 (inactive)
- z-score [5]: -0.241 (inactive)
- z-score [6]: 0.245 (inactive)
- z-score [7]: 0.686
- z-score [8]: -0.837 (inactive)
- z-score [9]: -0.406 (inactive)
- z-score [10]: -0.175
- z-score [11]: 0.744
- z-score [12]: 0.448
- z-score [13]: -0.743
- z-score [14]: -0.416
- z-score [15]: 0.53
- z-score [16]: 0.181
- z-score [17]: -0.672 (inactive)
- z-score [18]: -0.0443
- z-score [19]: 1.39
- z-score [20]: -0.124 (inactive)

Structure (SMILES): CON=C(C)CCC(=O)OC[C@H]1O[C@H](C#Cc2ccccc2)C=C[C@@H]1Oc1ccc(C)cc1
- z-score [1]: -2.47 (inactive)
- composite z-score [2]: -0.0141
- z-score [3]: 2.13 (inactive)
- z-score [4]: 0.277 (inactive)
- z-score [5]: -0.73 (inactive)
- z-score [6]: 0.073 (inactive)
- z-score [7]: -0.57
- z-score [8]: -2.16 (inactive)
- z-score [9]: -2.25 (inactive)
- z-score [10]: -0.0339
- z-score [11]: -0.631
- z-score [12]: 0.0995
- z-score [13]: -3.1
- z-score [14]: -2.99
- z-score [15]: -3.96
- z-score [16]: -0.712
- z-score [17]: -0.73 (inactive)
- z-score [18]: -0.5
- z-score [19]: -0.373
- z-score [20]: 0.216 (inactive)

Structure (SMILES): CCN1C(=O)[C@H]2[C@H]3[C@H](O)[C@H](O)CC(=NO[C@H](C)c4cn([C@@H]5COC[C@H]5O)nn4)[C@@H]3CC[C@H]2C1=O
- z-score [1]: -0.712 (inactive)
- composite z-score [2]: -0.322
- z-score [3]: 2.21 (inactive)
- z-score [4]: 0.76 (inactive)
- z-score [5]: 0.436 (inactive)
- z-score [6]: 0.564 (inactive)
- z-score [7]: -0.582
- z-score [8]: 0.477 (inactive)
- z-score [9]: 0.226 (inactive)
- z-score [10]: 0.919
- z-score [11]: 0.165
- z-score [12]: -0.736
- z-score [13]: -0.127
- z-score [14]: -0.0272
- z-score [15]: 0.215
- z-score [16]: -0.407
- z-score [17]: -1.37 (inactive)
- z-score [18]: 0.125
- z-score [19]: -0.11
- z-score [20]: -0.232 (inactive)

Structure (SMILES): CC(C)(C)N1C(=O)[C@H]2[C@@H]3C(=CC[C@H]2C1=O)C(=O)[C@H]1O[C@H]1[C@H]3O
- z-score [1]: -0.537 (inactive)
- composite z-score [2]: -0.328
- z-score [3]: -0.23 (inactive)
- z-score [4]: -1.7 (inactive)
- z-score [5]: 0.0794 (inactive)
- z-score [6]: -2.24 (inactive)
- z-score [7]: 0.495
- z-score [8]: -0.593 (inactive)
- z-score [9]: -0.168 (inactive)
- z-score [10]: 1.22
- z-score [11]: -2.32
- z-score [12]: -3.02
- z-score [13]: -4.31
- z-score [14]: -3.19
- z-score [15]: -3.9
- z-score [16]: 2.38
- z-score [17]: 2.29 (inactive)
- z-score [18]: -0.787
- z-score [19]: -2.59
- z-score [20]: -3.43 (inactive)

Structure (SMILES): COc1cccc([C@H](O)Cn2cc(-c3ccc(CON=C(C)C)cc3)nn2)c1
- z-score [1]: 0.697 (inactive)
- composite z-score [2]: -0.103
- z-score [3]: 25.6 (active)
- z-score [4]: 12.2 (active)
- z-score [5]: 0.99 (inactive)
- z-score [6]: 1.54 (inactive)
- z-score [7]: -1.07
- z-score [8]: 0.0342 (inactive)
- z-score [9]: -0.0373 (inactive)
- z-score [10]: -0.169
- z-score [11]: 0.445
- z-score [12]: -0.374
- z-score [13]: 0.206
- z-score [14]: 1.22
- z-score [15]: 0.157
- z-score [16]: -0.803
- z-score [17]: 0.706 (inactive)
- z-score [18]: -0.0682
- z-score [19]: -0.544
- z-score [20]: -0.409 (inactive)

Structure (SMILES): CC(C)CON=C1[C@H]2CCn3c(=O)n(C)c(=O)n3[C@H]2[C@H](O)[C@@H]2O[C@H]12
- z-score [1]: -0.0031 (inactive)
- composite z-score [2]: -0.0559
- z-score [3]: -0.399 (inactive)
- z-score [4]: -0.165 (inactive)
- z-score [5]: -0.607 (inactive)
- z-score [6]: -0.162 (inactive)
- z-score [7]: -0.445
- z-score [8]: -0.5 (inactive)
- z-score [9]: 0.0343 (inactive)
- z-score [10]: -0.0469
- z-score [11]: 0.543
- z-score [12]: 0.632
- z-score [13]: 0.361
- z-score [14]: 0.191
- z-score [15]: -0.441
- z-score [16]: -0.383
- z-score [17]: -0.444 (inactive)
- z-score [18]: -0.581
- z-score [19]: 0.0994
- z-score [20]: -0.143 (inactive)

Structure (SMILES): CCN1C(=O)[C@H]2[C@H]3[C@H](O)[C@H](O)CC(=NO[C@@H](C)c4cc(-c5c(C)cc(C)cc5C)no4)[C@@H]3CC[C@H]2C1=O
- z-score [1]: 0.663 (inactive)
- composite z-score [2]: -0.103
- z-score [3]: 2.34 (inactive)
- z-score [4]: 0.496 (inactive)
- z-score [5]: 0.504 (inactive)
- z-score [6]: 0.588 (inactive)
- z-score [7]: -0.428
- z-score [8]: 0.204 (inactive)
- z-score [9]: 0.175 (inactive)
- z-score [10]: 0.211
- z-score [11]: 0.165
- z-score [12]: 0.335
- z-score [13]: -0.401
- z-score [14]: -0.807
- z-score [15]: -1.14
- z-score [16]: -1.38
- z-score [17]: -3.4 (inactive)
- z-score [18]: 0.473
- z-score [19]: -0.176
- z-score [20]: 0.296 (inactive)

Structure (SMILES): CCN1C(=O)[C@H]2[C@H]3[C@H](O)[C@H](O)CC(=NOC[C@@H](O)[C@H]4O[C@@H]5OC(C)(C)O[C@@H]5[C@H]4O)[C@@H]3CC[C@H]2C1=O
- z-score [1]: -0.352 (inactive)
- composite z-score [2]: 0.0445
- z-score [3]: 0.158 (inactive)
- z-score [4]: 0.196 (inactive)
- z-score [5]: 0.151 (inactive)
- z-score [6]: 0.318 (inactive)
- z-score [7]: -0.102
- z-score [8]: -0.842 (inactive)
- z-score [9]: 0.162 (inactive)
- z-score [10]: 0.953
- z-score [11]: 0.725
- z-score [12]: -0.532
- z-score [13]: 0.282
- z-score [14]: 0.388
- z-score [15]: 0.12
- z-score [16]: 0.0654
- z-score [17]: 0.141 (inactive)
- z-score [18]: 0.71
- z-score [19]: -0.481
- z-score [20]: -0.794 (inactive)
